The text below walks through data of PubChem BioAssay (EPA / NIEHS).

Conditions in all cases: mRNA level, 48 h; actives raise or lower the signal
Read-out in assay [1]: Cytochrome P450 7A1 (Homo sapiens) (UniProt P22680)
Nature of the assay: LTEA_HepaRG_CYP7A1: Life Technologies and Expression Analysis (LTEA) Assay for Cytochrome P450 7A1 (CYP7A1) using HepaRG (AID 2283496). In outline: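 HepaRG cells plated 48 h, then switched to serum-free induction medium and exposed in duplicate for 48 h to 8-point half-log series from 100 uM in 0.5% DMSO. CYP7A1 mRNA by qRT-PCR (TaqMan), normalized to ACTB/GAPDH/POLR2A; bidirectional fit versus DMSO.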

Read-out in assay [2]: Glutathione S-Transferase (GSTA2), GSTA2 (gene 2939)
Nature of the assay: LTEA_HepaRG_GSTA2: Life Technologies and Expression Analysis (LTEA) Assay for Glutathione S-Transferase (GSTA2) using HepaRG (AID 2283497). The method, boiled down: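 Differentiated human HepaRG cells were exposed in duplicate for 48 h in serum-free induction medium, 8 points from 100 uM top in half-log steps, 0.5% DMSO. GSTA2 mRNA was measured by TaqMan qRT-PCR, normalized to ACTB, GAPDH and POLR2A; bidirectional fit versus DMSO.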

Read-out in assay [3]: growth arrest and DNA damage 45 (GADD45G), GADD45G (gene 10912)
Nature of the assay: LTEA_HepaRG_GADD45G: Life Technologies and Expression Analysis (LTEA) Assay for growth arrest and DNA damage 45 (GADD45G) using HepaRG (AID 2283499). The method, boiled down: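 GADD45G transcript level by qRT-PCR (housekeeping-normalized: ACTB, GAPDH, POLR2A) after 48 h chemical treatment of a single HepaRG lot in serum-free induction medium; eight-point half-log series up to 100 uM in 0.5% DMSO, duplicates, up- or down-regulation scored.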

Read-out in assay [4]: Glutamate-cysteine ligase regulatory (GCLM), GCLM (gene 2730)
Nature of the assay: LTEA_HepaRG_GCLM: Life Technologies and Expression Analysis (LTEA) Assay for Glutamate-cysteine ligase regulatory (GCLM) using HepaRG (AID 2283500). The method, boiled down:
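Differentiated HepaRG cells exposed 48 h in serum-free induction medium to eight half-log concentrations up to 100 uM (0.5% DMSO). GCLM mRNA by TaqMan qRT-PCR, normalized to ACTB, GAPDH and POLR2A; bidirectional fit versus DMSO.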

Read-out in assay [5]: Heat shock 70 kDa protein 1 (HSPA1A), gene 3303
Description: LTEA_HepaRG_HSPA1A: Life Technologies and Expression Analysis (LTEA) Assay for Heat shock 70 kDa protein 1 (HSPA1A) using HepaRG (AID 2283502). The method, boiled down: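 Human HepaRG cells in serum-free induction medium were exposed in duplicate for 48 h to 8 half-log concentrations, highest 100 uM, in 0.5% DMSO. HSPA1A mRNA read by TaqMan qRT-PCR, normalized to ACTB, GAPDH, POLR2A, fitted bidirectionally against DMSO.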

Read-out in assay [6]: Hypoxia-inducible factor 1-alpha (Homo sapiens) (UniProt Q16665)
Nature of the assay: LTEA_HepaRG_HIF1A: Life Technologies and Expression Analysis (LTEA) Assay for Hypoxia-inducible factor 1 (HIF1A) Trancription factor using HepaRG (AID 2283503). The method, boiled down: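 Differentiated HepaRG cells in serum-free induction medium exposed 48 h, in duplicate, to 8-point half-log series from 100 uM in 0.5% DMSO. HIF1A mRNA measured by TaqMan qRT-PCR, normalized to ACTB/GAPDH/POLR2A, fitted bidirectionally versus DMSO.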

Read-out in assay [7]: 3-Hydroxy-3-Methylglutaryl-CoA Synthase 2 (HMGCS2), HMGCS2 (gene 3158)
Description: LTEA_HepaRG_HMGCS2: Life Technologies and Expression Analysis (LTEA) Assay for 3-Hydroxy-3-Methylglutaryl-CoA Synthase 2 (HMGCS2) using HepaRG (AID 2283504). In outline: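 Readout is HMGCS2 transcript by qRT-PCR, housekeeping-normalised (ACTB/GAPDH/POLR2A) and fitted bidirectionally against 0.5% DMSO. Differentiated HepaRG cells received chemicals 48 h, duplicate wells, eight half-log concentrations topping at 100 uM.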

Read-out in the next assay: HGF (gene 3082)
Nature of the assay: LTEA_HepaRG_HGF: Life Technologies and Expression Analysis (LTEA) Assay for Hepatocyte Growth Facto (HGF) using HepaRG (AID 2283505). In outline:
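HGF transcript was quantified by TaqMan qRT-PCR against three housekeeping genes after 48 h treatment of HepaRG cells. Exposure ran in duplicate over eight half-log steps topping at 100 uM in 0.5% DMSO vehicle.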

Read-out in assay [8]: Insulin Like Growth Factor 1 (IGF1), IGF1 (gene 3479)
Description: LTEA_HepaRG_IGF1: Life Technologies and Expression Analysis (LTEA) Assay for Insulin Like Growth Factor 1 (IGF1) using HepaRG (AID 2283506). The method, boiled down:
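Differentiated HepaRG cells in serum-free induction medium, exposed 48 h in duplicate to 8 half-log concentrations up to 100 uM in 0.5% DMSO. IGF1 mRNA by Fluidigm qRT-PCR, normalised to ACTB, GAPDH and POLR2A.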

Read-out in assay [9]: Intercellular Adhesion Molecule 1 (ICAM1), ICAM1 (gene 3383)
Nature of the assay: LTEA_HepaRG_ICAM1: Life Technologies and Expression Analysis (LTEA) Assay for Intercellular Adhesion Molecule 1 (ICAM1) using HepaRG (AID 2283507). In outline:
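ICAM1 transcript levels measured by qRT-PCR, normalized to three housekeeping genes (ACTB, GAPDH, POLR2A), after 48 h chemical exposure of HepaRG cells. Duplicate eight-point half-log series from 100 uM in 0.5% DMSO; gain or loss fitted against vehicle.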

Read-out in assay [10]: Insulin-like growth factor-binding protein 1 (IGFBP1), IGFBP1 (gene 3484)
Description: LTEA_HepaRG_IGFBP1: Life Technologies and Expression Analysis (LTEA) Assay for Insulin-like growth factor-binding protein 1 (IGFBP1) using HepaRG (AID 2283508). The method, boiled down: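 Read-out is qRT-PCR transcript level normalized to three housekeeping genes, fitted in both directions against 0.5% DMSO. Differentiated HepaRG cells received eight half-log concentrations (top 100 uM) in duplicate for 48 h in serum-free induction medium.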

Read-out in assay [11]: Interleukin 6 Receptor (IL6R), IL6R (gene 3570)
Description: LTEA_HepaRG_IL6R: Life Technologies and Expression Analysis (LTEA) Assay for Interleukin 6 Receptor (IL6R) using HepaRG (AID 2283510). In outline: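 Differentiated HepaRG cells, plated 48 h, then exposed in duplicate for 48 h in serum-free induction medium to 8 half-log concentrations (top 100 uM, 0.5% DMSO). IL6R mRNA measured by TaqMan qRT-PCR, normalized to ACTB/GAPDH/POLR2A; bidirectional fit vs DMSO.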

Read-out in assay [12]: Potassium channel subfamily K member 1 (KCNK1), KCNK1 (gene 3775)
Nature of the assay: LTEA_HepaRG_KCNK1: Life Technologies and Expression Analysis (LTEA) Assay for Potassium channel subfamily K member 1 (KCNK1) using HepaRG (AID 2283511). In outline:
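Differentiated HepaRG cells, 48 h exposure in serum-free induction medium with 0.5% DMSO; 8 concentrations, half-log from 100 uM, duplicate. KCNK1 mRNA by qRT-PCR, normalized to ACTB, GAPDH, POLR2A; bidirectional fit vs DMSO.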

Read-out in assay [13]: Keratin 19 (KRT19), KRT19 (gene 3880)
Nature of the assay: LTEA_HepaRG_KRT19: Life Technologies and Expression Analysis (LTEA) Assay for Keratin 19 (KRT19) using HepaRG (AID 2283512). In outline: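 KRT19 transcript measured by TaqMan qRT-PCR, referenced to three housekeeping genes, after HepaRG cells received test chemicals for 48 h. Eight half-log concentrations, top 100 uM, 0.5% DMSO vehicle; increases and decreases both fitted.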

Read-out in assay [14]: JUN Transcription Factor, JUN (gene 3725)
Description: LTEA_HepaRG_JUN: Life Technologies and Expression Analysis (LTEA) Assay for JUN Transcription Factor using HepaRG (AID 2283513). In outline: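 HepaRG cells, 48 h post-plating, exposed 48 h in serum-free induction medium to 8-point half-log series (top 100 uM, 0.5% DMSO), duplicate; mRNA by qRT-PCR (TaqMan, Fluidigm), normalized to ACTB/GAPDH/POLR2A; bidirectional fit vs DMSO.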

Read-out in assay [15]: Lipase C (LIPC), LIPC (gene 3990)
Nature of the assay: LTEA_HepaRG_LIPC: Life Technologies and Expression Analysis (LTEA) Assay for Lipase C (LIPC) using HepaRG (AID 2283514). The method, boiled down:
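HepaRG cells, 48 h after plating, treated in duplicate for 48 h in serum-free induction medium over 8 half-log concentrations from 100 uM, 0.5% DMSO. LIPC mRNA by TaqMan qRT-PCR normalized to ACTB/GAPDH/POLR2A; bidirectional fit versus DMSO.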

Read-out in assay [16]: Lipoprotein lipase (LPL), LPL (gene 4023)
Description: LTEA_HepaRG_LPL: Life Technologies and Expression Analysis (LTEA) Assay for Lipoprotein lipase (LPL) using HepaRG (AID 2283515). In outline:
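Differentiated HepaRG cells, plated 48 h, then exposed 48 h in serum-free induction medium to 8 concentrations (top 100 uM, half-log steps) in 0.5% DMSO, duplicate. LPL mRNA measured by qRT-PCR, normalized to ACTB, GAPDH and POLR2A.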

Read-out in assay [17]: Glutamate-cysteine ligase catalytic (GCLC), GCLC (gene 2729)
Description: LTEA_HepaRG_GCLC: Life Technologies and Expression Analysis (LTEA) Assay for Glutamate-cysteine ligase catalytic (GCLC) using HepaRG (AID 2283498). In outline: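 Differentiated HepaRG cells exposed 48 h in serum-free induction medium, eight-point half-log series topping at 100 uM in 0.5% DMSO, duplicates. GCLC mRNA by qRT-PCR normalized to ACTB, GAPDH and POLR2A, fitted bidirectionally versus DMSO.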

Read-out in assay [18]: Glutathione S-transferase M3 (GSTM3), GSTM3 (gene 2947)
Description: LTEA_HepaRG_GSTM3: Life Technologies and Expression Analysis (LTEA) Assay for Glutathione S-transferase M3 (GSTM3) using HepaRG (AID 2283501). In outline: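 GSTM3 transcript levels came from Fluidigm TaqMan qRT-PCR normalized to three housekeeping genes, fitted in both directions against DMSO. HepaRG cultures received chemicals for 48 h in serum-free induction medium (0.5% DMSO), 8 half-log concentrations up to 100 uM, duplicate.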

Read-out in assay [19]: Interleukin 6 (IL6), IL6 (gene 3569)
Nature of the assay: LTEA_HepaRG_IL6: Life Technologies and Expression Analysis (LTEA) Assay for Interleukin 6 (IL6) using HepaRG (AID 2283509). The method, boiled down: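 HepaRG cells exposed in duplicate for 48 h to eight half-log concentrations, top 100 uM, in 0.5% DMSO serum-free induction medium. mRNA measured by qRT-PCR, normalized to ACTB, GAPDH and POLR2A. Bidirectional fit versus DMSO.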

Structures are written as SMILES. Active and inactive are the calls of the source. The calls were made as follows: active = hit-call score of the fitted dose curve at least 0.9, where 1 is the maximum; inactive = score below 0.9.

Chain of Hypoxia-inducible factor 1-alpha (Homo sapiens) (Q16665 whole entry, looked up): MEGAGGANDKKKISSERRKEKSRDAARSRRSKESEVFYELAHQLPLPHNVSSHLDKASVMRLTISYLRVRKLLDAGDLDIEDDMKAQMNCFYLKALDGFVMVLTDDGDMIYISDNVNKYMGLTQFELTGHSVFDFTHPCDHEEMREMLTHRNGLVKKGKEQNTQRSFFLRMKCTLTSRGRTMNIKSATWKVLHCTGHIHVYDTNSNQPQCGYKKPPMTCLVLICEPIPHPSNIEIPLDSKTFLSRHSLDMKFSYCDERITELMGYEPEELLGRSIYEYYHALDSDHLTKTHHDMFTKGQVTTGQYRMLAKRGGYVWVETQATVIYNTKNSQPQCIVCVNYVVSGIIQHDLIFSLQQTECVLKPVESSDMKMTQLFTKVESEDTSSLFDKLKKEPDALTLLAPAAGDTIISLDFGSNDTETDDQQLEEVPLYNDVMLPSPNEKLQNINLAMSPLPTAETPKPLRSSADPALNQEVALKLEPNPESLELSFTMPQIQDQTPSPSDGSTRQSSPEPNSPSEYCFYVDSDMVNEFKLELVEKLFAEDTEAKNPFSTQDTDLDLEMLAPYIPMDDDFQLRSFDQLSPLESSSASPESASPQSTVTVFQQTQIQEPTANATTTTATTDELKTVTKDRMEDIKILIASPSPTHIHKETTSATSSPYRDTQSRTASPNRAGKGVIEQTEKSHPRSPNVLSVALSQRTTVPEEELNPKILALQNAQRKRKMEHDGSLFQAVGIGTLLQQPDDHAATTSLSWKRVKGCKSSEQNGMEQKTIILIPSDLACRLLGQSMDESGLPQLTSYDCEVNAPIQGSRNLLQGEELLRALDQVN

As for `CCCCCCCC/C=C\CCCCCCCC(=O)OC[C@@H](O)[C@H]1OC[C@H](O)[C@H]1O`, the outcome in assay [1], in [2], in [3], in assay [4], in assay [5] and in assay [6] was inactive. In addition, the compound was classed as inactive (in [7]; in the assay with HGF (gene 3082); in assay [8]; in [9]; in [10]; in assay [11]). Also, the call in assay [12], in assay [13], in assay [14], in [15] and in assay [16] was inactive.

Regarding `O=C(O)[C@H](O)[C@@H](O)C(=O)O`, the compound was classed as inactive in assay [2], in [17], in [3], in [4], in [18] and in assay [5]. For the same compound, the compound was classed as inactive (in [7]; in the assay with HGF (gene 3082); in assay [8]; in assay [9]; in [10]; in assay [11]). Also, the compound was classed as inactive in assay [12], in assay [13], in [14], in assay [15] and in assay [16].

`OCCNCCO`: the AC50 (commonly the midpoint of the concentration-response curve, whichever way the signal moves) in assay [1] was 50 µM (active); in assay [2] it was 63.4 µM (active); in assay [6] it was 50 µM (active); in assay [7], 75 µM (active); in assay [13] it was 50 µM (active). Besides, the result (in [3]; in assay [4]; in [5]; in the assay with HGF (gene 3082); in assay [8]; in assay [9]) was inactive. In addition, the compound was called inactive in [10], in assay [11], in assay [12], in [14], in assay [15] and in assay [16].

As for `CC(C)C(=O)Nc1ccc([N+](=O)[O-])c(C(F)(F)F)c1`, the AC50 was 67.6 µM (active) in [1]; 65.8 µM (active) in [2]; 85.6 µM (active) in [3]; 50 µM (active) in [4]; 72.8 µM (active) in assay [7]; 66.9 µM (active) with HGF (gene 3082). The AC50 in assay [8] was 37.8 µM (active); in assay [9], 87.3 µM (active); in [10], 66.7 µM (active); in [19] it was 85 µM (active); in assay [13], 23.5 µM (active); in assay [15] it was 55.5 µM (active). Moreover, the AC50 in assay [16] is 85.7 µM (active). Besides, the call in [5], in [11], in assay [12] and in assay [14] was inactive.
